Bioassay records from PubChem BioAssay.
Rows were chosen to be rich in hits. Some 8.7% of all compounds tested hit in one or more screens of this group.
VACV Venus inh = inhibitors of vaccinia virus (Venus reporter); 330,000 compounds, 0.46% hits; Vaccinia virus Venus reporter expression, fluorescence; AID 720580; Potency, µM (top dose mostly 36.5 µM), inactives show at the highest dose activity change, negative = inhibition, hits mostly inhibitors; calls by dose curve; tested in A549 cells; note: nearly all actives have a fitted effect of over 30% in size
Pf growth 96h = inhibits malaria parasite growth, 96 h | P. falciparum luciferase reporter growth, 96 h | Potency, µM (titrated, usually from 28.7 µM), for the others: at the highest dose activity change, negative = inhibition, most hits filed as inhibitors | 320,000 compounds, 6.9% hits | AID 504834
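96 h incubation, 37 C, 5% CO2, of luciferase-reporter P. falciparum-infected RBCs (2% hematocrit, 0.05% parasitemia final) with test compounds; endpoint luminescence.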
AMA1 RON2 block = inhibitors of Plasmodium falciparum AMA1-RON2 interaction; AlphaScreen AMA1-biotinylated RON2 peptide binding; 360,000 compounds, 0.2% hits; AID 720542; Potency, µM (highest dose often 58.2 µM), inactives show at the highest dose activity change, negative = inhibition, usual class: inhibitors;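 note: 0% = vehicle wells and -100% = peptide control; nearly all actives have a fitted effect of over 45% in size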
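AMA1 (3D7) with his tag at 25 nM final met compounds first, then biotinylated RON2 peptide at 25 nM; detection used donor plus acceptor beads, 10 µg/mL apiece, read by AlphaScreen after 30 min at room temperature.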
Pf growth 48h = P. falciparum growth inhibition at 48 hours (one generation). P. falciparum luciferase growth in erythrocytes, 48 h. Potency, µM (titrated, usually from 28.7 µM), for the others: top-dose activity change, negative = inhibition, usual class: inhibitors. 310,000 compounds, 5.9% hits. AID 504832
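A one-generation exposure of luciferase-tagged malaria parasites in RPMI 1640/Albumax erythrocyte culture, 37 C and 5% CO2. Inhibition is inferred from decreased luminescence after adding detection reagent.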
Vaccinia mCherry = vaccinia inhibition (mCherry reporter). Vaccinia virus mCherry reporter infection, fluorescence. Potency, µM (top dose mostly 36.5 µM), without a hit: at the highest dose activity change, negative = inhibition, most hits filed as inhibitors. 310,000 compounds, 0.63% hits. AID 720579; calls by dose curve; tested in A549 cells; note: nearly all actives have a fitted effect of over 35% in size
Active calls of the source: *; i = inactive; ? = inconclusive; / = no result shown; ! = not active in a repeat; [ ] = another dose, or the depositor's remark. Unless noted, calls come from the whole dose curve; as a rule, active = well fitted curve in the direction sought with a large enough effect; inconclusive = small, poorly fitted or top-dose-only effect, or another doubt; inactive = no such curve, though single readings can be large; an effect the other way counts as inactive or inconclusive. Unless noted, % is set by controls: 0 for no effect and ±100 for the full control effect; potency is the fitted concentration of half-maximal effect.

SMILES	VACV Venus inh	Pf growth 96h	AMA1 RON2 block	Pf growth 48h	Vaccinia mCherry
Cc1nnc(SCC(=O)N2CCN(S(=O)(=O)c3ccccc3)CC2)s1	-6.6%	-7.2%	-8.6%	-2.2%	-19.2%
Cc1cccc2c1-c1sc(C(=O)N(C)c3cccc(Cl)c3)cc1CO2	-2.8%	/	/	/	-11.2%
COc1cc(OC)cc(C(=O)Nc2nc(-c3nnn(-c4ccc(F)c(Cl)c4)c3C)ns2)c1	?	/	/	/	-24.5%
CCC(=O)Nc1ccc(S(=O)(=O)Nc2c(C)nc3nc[nH]n3c2=O)cc1	3.8%	10.4µM*	6.6%	-6.1%	-2.7%
CCC(CC)c1nn2c(=O)cc(COc3ccc(NC(=O)c4ccccc4Cl)cc3)nc2s1	-7.7%	/	/	/	?
COc1ccccc1CC(NC(C)=O)C(=O)NC1CCN(C(=O)Nc2cccc(F)c2)CC1 (stereo not drawn)	4.3%	1.31µM*	6.5%	-20.5%	9.2%
CSc1ccc(C2=CC(=O)C[C@H](c3ccc(Cl)cc3)C2)cc1	-14.7%	-4.0%	-7.9%	?	-22.5%
CC(CCc1ccccc1)NCC(O)c1ccc(O)c(C(N)=O)c1 (stereo not drawn)	-27.4%	?	6.3%	13.1µM*	-4.0%
CC(=O)c1cccc(NC(=O)c2nc(-c3ccccc3)n(-c3cccc(Cl)c3)n2)c1	-5.6%	/	/	/	-12.3%
O=c1oc2c(O)c(O)cc3c(=O)oc4c(O)c(O)cc1c4c23	-21.3%	3.7µM*	0.794µM*	5.22µM*	-4.0%
Cc1sc(NC(=O)c2ccco2)c(CN2CCN(Cc3ccccc3)CC2)c1C	-19.9%	?	-10.7%	9.28µM*	-27.0%
CCOC(=O)N1CCN(c2nc(-c3ccccc3)c3cc(C)ccc3n2)CC1	/	?	45.3%	10.4µM*	/
CC1Cc2nc(SCC(=O)Nc3ccc(F)cc3)n(C)c(=O)c2S1 (stereo not drawn)	-12.1%	?	-7.7%	?	1.3%
Cc1ccc(CN2CCSc3ccc(C(=O)N4CCN(c5cc(C)ccc5C)CC4)cc32)cc1	-19.4%	/	/	/	-3.8%
COc1cc(/C=C2\CCC/C(=C\c3ccc(O)c(OC)c3)C2=O)ccc1O	?	5.36µM*!	-7.8%	9.28µM*	6.31µM*
N=c1c2c(-c3ccccc3)c(-c3ccccc3)n(Cc3ccco3)c2ncn1CCCn1ccnc1	?	?	-7.9%	1.85µM*	-20.8%
CCOc1ccc(CCNC(=O)c2cc3c(=O)n(CC)c4ccccc4c3s2)cc1OCC	-1.8%	/	/	/	-5.1%
Cc1nc([N+](=O)[O-])cn1Cc1cccc2ccccc12	/	21.3%	-2.8%	10.4µM*	/
Cn1cc(CN2CCCC(CO)(Cc3cccc(Cl)c3)C2)cn1 (stereo not drawn)	/	-4.4%	5.2%	?	/
COc1cc(/C=C2\COC/C(=C\c3cc(OC)c(OC)c(OC)c3)C2=O)cc(OC)c1OC	?	0.828µM*	-19.2%	0.37µM*	?
CCC(=O)Nc1ccc(NC(=S)Nc2ccccc2)cc1	-7.5%	11.7µM*	7.7%[11.6 µM]	26.0%	i
CCOC(=O)C(C)Sc1nnc(NC(=O)c2ccc(C)c([N+](=O)[O-])c2)s1 (stereo not drawn)	-16.9%	14.7µM*	6.0%[2.32 µM]	-2.6%	-14.4%
Cc1ccccc1/C=C/c1nc2ccccc2c(=O)n1CCc1ccccc1	-6.8%	-5.0%	-2.0%	13.1µM*	i
CCOC(=O)C[N+](C)(C)CCOC1CC2CCC1(C)C2(C)C (stereo not drawn)	/	0.3%	6.7%	2.08µM*	/
CCc1ccc2c(c1)C1(NN=C(c3ccc(C)cc3)S1)C(=O)N2 (stereo not drawn)	?	?	22.3%	0.415µM*	?
SMILES	VACV Venus inh	Pf growth 96h	AMA1 RON2 block	Pf growth 48h	Vaccinia mCherry
CCN1CCN(c2oc(-c3ccccc3)nc2S(=O)(=O)c2ccc(C)cc2)CC1	-16.7%	11.7µM*	-17.9%	13.1µM*	-2.0%
COc1ccc(NC(=O)CCCc2nc(-c3ccco3)no2)c(OC)c1	-1.5%	/	/	/	-6.5%
COc1ccc(-n2ncc3c2ncn2nc(-c4ccc(Cl)cc4Cl)nc32)cc1	-10.6%	/	/	/	-11.8%
O=C(Nc1cccnc1)c1cnn2c(C(F)F)cc(C3CC3)nc12	-10.0%	/	-4.6%	8.2%	/
O=C(NCCc1ccccc1)c1ccc(Cl)c(S(=O)(=O)N2CCOCC2)c1	-16.3%	10.4µM*	0.0%	?	-16.8%
CC(C)(CO)Nc1nc(Nc2ccccc2)nc(Nc2ccccc2)n1	-26.0%	7.38µM*	-3.4%	13.1µM*	/
CCOc1cc(/C=C2\CN(CC)C/C(=C\c3ccc(O)c(OCC)c3)C2=O)ccc1O	-23.6%	2.08µM*	?	2.08µM*	?
CC1=Nc2ccccc2/C1=C\c1sc(Nc2ccc(C)cc2)nc1O	?	6.57µM*	-4.8%[11.6 µM]	?	-49.4%
O=C(Nc1cnn(Cc2ccc(Cl)c(Cl)c2)c1)C12CC3CC(CC(C3)C1)C2	?	7.38µM*	-15.9%	13.1µM*	17.8µM*
Cc1cc(F)ccc1S(=O)(=O)N1CCCOC1CNC(=O)C(=O)NCCc1c[nH]c2ccccc12 (stereo not drawn)	-19.1%	9.28µM*	-3.0%	?	-15.0%
COC(=O)c1cc(NC(=O)CCc2c(C)nc3nc(C)nn3c2C)cc(C(=O)OC)c1	5.0%	/	/	/	1.5%
Cc1ccc2c(c1)c(=O)c1ccccc1n2CCCC(=O)Nc1ccc(F)cc1F	-24.3%	/	/	/	i
Cc1ccc(-n2nc(C)c3c(C)cc(=O)n(CC(=O)NC(C)C)c32)cc1	6.6%	/	/	/	-6.1%
Cc1ccc(S(=O)(=O)N(C)/N=C/C=C/c2ccccc2)cc1	-7.5%	72.0%	-7.6%[2.32 µM]	16.4%	-5.2%
Cc1cccc(/C=N/NC(=O)c2c(-c3ccccc3)noc2C)c1O	-27.7%	6.57µM*	24.0%	9.28µM*	0.562µM*
Nc1nc(N)c2cc(Sc3ccc4ccccc4c3)ccc2n1	/	?	5.0%	0.0074µM*	/
CC(C)c1cccc(C2=CC(=O)C[C@H](c3ccc4c(c3)OCO4)C2)c1	-23.5%	8.28µM*	-25.8%	13.1µM*	-10.4%
COc1ccc(N(C)S(=O)(=O)c2ccc3c(c2)CCN3C(=O)C2CC2)c(OC)c1	/	4.15µM*	1.3%	-5.8%	/
COc1cc(NC(=O)CCc2nnc3ccc(N4CCCC4)nn23)cc(OC)c1OC	-3.4%	?	-1.5%	?	-24.9%
OCCN1CCN(c2ncnc3scc(-c4ccc(F)cc4)c23)CC1	/	-28.3%	0.0%	-10.1%	/
CC(C)c1ccc(NC(=O)Cn2nnc(C(=O)NCc3ccc(Cl)cc3)c2N)cc1	-7.2%	/	/	/	i
COc1ccc(NC(=O)C2CCC(CNc3c(N4CCC(C)CC4)c(=O)c3=O)CC2)cc1OC (stereo not drawn)	4.1%	-38.6%	-4.6%	/	-9.4%
Cc1cc(NC(=O)CC2CCCC2)n(-c2nc3ccccc3[nH]2)n1	?	5.86µM*	5.1%	?	?
Cc1c(C(=O)NCCN2CCC(c3ccccc3)CC2)cnn1-c1nccc(-c2cccs2)n1	-27.4%	/	/	/	?
COc1ccc(Cn2c(=O)c3oc4ccccc4c3n(Cc3cccc(C(F)(F)F)c3)c2=O)cc1	-12.4%	/	/	/	-5.6%
COc1ccc(N2CC(C)Cn3c2nc2c3c(=O)n(Cc3ccc(F)cc3)c(=O)n2C)c(OC)c1 (stereo not drawn)	-20.0%	/	-3.0%	?	-11.4%
